Among the targets are RELARELA (p65 homodimer) (Homo sapiens, UniProt Q04206 1-307); p50p50 homodimer (Homo sapiens, UniProt P19838 7-356); RELB subunit;p50 subunit (Homo sapiens;Homo sapiens, UniProt Q01201;P19838 120-401;7-356).
Holding throughout (test): protein binding microarray; high values mean tight binding
Common to all, as to settings: dsDNA, one strand shown

In the next experiment the target is T1, p52p52 homodimer (Homo sapiens, UniProt Q00653 4-332).
T1 sequence: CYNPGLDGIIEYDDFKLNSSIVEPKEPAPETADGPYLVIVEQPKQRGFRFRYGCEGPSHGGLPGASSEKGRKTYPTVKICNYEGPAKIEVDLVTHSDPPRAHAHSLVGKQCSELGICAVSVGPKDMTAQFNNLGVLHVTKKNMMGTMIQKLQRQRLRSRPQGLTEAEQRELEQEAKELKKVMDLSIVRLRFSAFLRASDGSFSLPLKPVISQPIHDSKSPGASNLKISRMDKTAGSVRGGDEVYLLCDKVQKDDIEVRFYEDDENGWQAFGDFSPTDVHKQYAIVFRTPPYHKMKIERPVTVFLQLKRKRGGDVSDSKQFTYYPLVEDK

The target of experiment [1] is RELA (p65) subunit of heterodimer;p50 subunit (Homo sapiens;Homo sapiens, UniProt Q04206;P19838 1-307;7-356).
Sequence of RELA (p65) subunit of heterodimer;p50 subunit (Q04206 1-307, chain 1 of 2): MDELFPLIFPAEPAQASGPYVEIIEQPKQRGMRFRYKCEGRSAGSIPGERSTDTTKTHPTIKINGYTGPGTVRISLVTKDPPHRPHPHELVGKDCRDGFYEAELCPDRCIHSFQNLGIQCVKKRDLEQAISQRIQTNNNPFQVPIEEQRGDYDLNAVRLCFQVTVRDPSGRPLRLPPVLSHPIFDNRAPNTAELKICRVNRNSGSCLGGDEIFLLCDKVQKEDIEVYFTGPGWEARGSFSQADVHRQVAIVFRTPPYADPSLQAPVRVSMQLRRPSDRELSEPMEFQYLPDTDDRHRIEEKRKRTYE
Sequence of RELA (p65) subunit of heterodimer;p50 subunit (P19838 7-356, chain 2 of 2): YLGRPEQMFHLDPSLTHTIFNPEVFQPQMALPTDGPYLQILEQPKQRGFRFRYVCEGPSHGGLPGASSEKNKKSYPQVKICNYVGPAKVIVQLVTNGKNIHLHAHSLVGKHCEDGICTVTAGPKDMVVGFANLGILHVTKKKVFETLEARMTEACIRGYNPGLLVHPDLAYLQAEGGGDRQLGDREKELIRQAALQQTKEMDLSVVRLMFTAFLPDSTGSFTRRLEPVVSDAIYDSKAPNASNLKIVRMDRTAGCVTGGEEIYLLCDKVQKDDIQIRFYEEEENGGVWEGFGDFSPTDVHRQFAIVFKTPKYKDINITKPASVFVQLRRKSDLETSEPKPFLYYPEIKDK
For experiment [2], the target named is RELA (p65) subunit of heterodimer;p52 subunit (Homo sapiens;Homo sapiens, UniProt Q04206;Q00653 1-307;4-332).
The target of the next experiment is T2, RELB subunit;p52 subunit (Homo sapiens;Homo sapiens, UniProt Q01201;Q00653 120-401;4-332).
T2 sequence 1: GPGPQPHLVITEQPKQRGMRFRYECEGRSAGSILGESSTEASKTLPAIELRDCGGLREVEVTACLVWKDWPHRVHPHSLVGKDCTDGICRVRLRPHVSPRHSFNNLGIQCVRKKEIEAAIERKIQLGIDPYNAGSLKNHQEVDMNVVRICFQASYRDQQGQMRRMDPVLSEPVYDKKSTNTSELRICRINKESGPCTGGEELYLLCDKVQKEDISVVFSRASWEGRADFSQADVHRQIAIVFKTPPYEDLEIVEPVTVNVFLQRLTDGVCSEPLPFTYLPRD
T2 sequence 2: T1 sequence

Experiment [3] has as its target C-Rel subunit;p50 subunit (Homo sapiens;Homo sapiens, UniProt Q04864;P19838 1-285;7-356).
Experiment [4] concerns the target T3, C-Rel subunit;p52 subunit (Homo sapiens;Homo sapiens, UniProt Q04864;Q00653 1-285;4-332).
T3 sequence 1: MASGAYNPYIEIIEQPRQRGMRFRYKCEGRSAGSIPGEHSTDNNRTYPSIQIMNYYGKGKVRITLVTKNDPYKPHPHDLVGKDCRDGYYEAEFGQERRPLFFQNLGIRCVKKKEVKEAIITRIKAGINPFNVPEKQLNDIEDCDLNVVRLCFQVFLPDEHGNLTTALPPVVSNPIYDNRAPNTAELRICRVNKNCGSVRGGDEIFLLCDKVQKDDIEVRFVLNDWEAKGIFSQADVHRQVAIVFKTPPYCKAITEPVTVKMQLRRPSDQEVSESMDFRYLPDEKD
T3 sequence 2: T1 sequence

Sequence of p50p50 homodimer (P19838 7-356): as the sequence (P19838 7-356, chain 2 of 2) above
Sequence of RELARELA (p65 homodimer) (Q04206 1-307): as the sequence (Q04206 1-307, chain 1 of 2) above

With CAAAGCCTCCC, the binding signal was -0.873 z-score in the experiment with RELARELA (p65 homodimer); -0.992 z-score with p50p50 homodimer; -0.631 z-score with p52p52 homodimer; -0.874 z-score in [1]; -0.823 z-score in experiment [2]; -0.859 z-score with RELB subunit;p50 subunit. Besides, the binding signal is -0.707 z-score with RELB subunit;p52 subunit, -1.19 z-score in [3] and -0.839 z-score in [4].
On to AAGTGTGTCCT, for which the binding signal was -0.0699 z-score with RELARELA (p65 homodimer); -1.1 z-score in the experiment with p50p50 homodimer; -0.57 z-score with p52p52 homodimer; -0.888 z-score in [1]; -0.62 z-score in experiment [2]; -0.808 z-score in the experiment with RELB subunit;p50 subunit. Moreover, the binding signal in the experiment with RELB subunit;p52 subunit is -0.709 z-score; in experiment [3], -0.908 z-score; in experiment [4], -0.763 z-score.
As to CGGTTGCTCCT, the binding signal with RELARELA (p65 homodimer) was -0.357 z-score; with p50p50 homodimer it was -1.5 z-score; with p52p52 homodimer it was -0.686 z-score; in experiment [1], -0.927 z-score; in experiment [2] it was -0.989 z-score; in the experiment with RELB subunit;p50 subunit, -1.09 z-score. Besides, the binding signal in the experiment with RELB subunit;p52 subunit is -0.904 z-score; in experiment [3], -1.44 z-score; in [4], -1 z-score.
CAGATACTCCC: the binding signal in the experiment with RELARELA (p65 homodimer) is -0.1 z-score; in the experiment with p50p50 homodimer, -0.181 z-score; in the experiment with p52p52 homodimer it was -0.309 z-score; in experiment [1], -0.154 z-score; in experiment [2], -0.498 z-score; with RELB subunit;p50 subunit, -0.145 z-score. In addition, the binding signal with RELB subunit;p52 subunit is -0.637 z-score; in [3], -0.312 z-score; in experiment [4], -0.374 z-score.
For the sequence AGGGGATCCCT, the binding signal with RELARELA (p65 homodimer) stood at 1.82 z-score; with p50p50 homodimer, 1.11 z-score; with p52p52 homodimer it was 2.11 z-score; in [1], 2.32 z-score; in [2], 1.95 z-score; with RELB subunit;p50 subunit it was 1.58 z-score. Besides, the binding signal came out at 1.57 z-score in the experiment with RELB subunit;p52 subunit, 1.42 z-score in experiment [3] and 2.29 z-score in [4].
Consider CAGAAGATCCT, for which the binding signal was -1.03 z-score with RELARELA (p65 homodimer); -2.16 z-score in the experiment with p50p50 homodimer; -0.765 z-score with p52p52 homodimer; -1.33 z-score in [1]; -1.13 z-score in experiment [2]; -1.3 z-score in the experiment with RELB subunit;p50 subunit. Further, the values for the binding signal (in the experiment with RELB subunit;p52 subunit; in experiment [3]; in experiment [4]) were -1.12 z-score, -1.5 z-score and -1.07 z-score, respectively.
Turning to CGGAGTATCCC, the binding signal was 0.97 z-score with RELARELA (p65 homodimer); -0.805 z-score with p50p50 homodimer; -0.256 z-score with p52p52 homodimer; 0.294 z-score in experiment [1]; -0.0559 z-score in [2]; -0.605 z-score with RELB subunit;p50 subunit. The binding signal with RELB subunit;p52 subunit was -0.711 z-score; in experiment [3], -0.0452 z-score; in [4], -0.0756 z-score.
Take GGAAGTATCCT: the binding signal with RELARELA (p65 homodimer) is -0.066 z-score; with p50p50 homodimer it was -1.38 z-score; with p52p52 homodimer it was -0.457 z-score; in experiment [1], -0.799 z-score; in [2], -0.877 z-score; in the experiment with RELB subunit;p50 subunit, -1.12 z-score. In addition, the binding signal was -0.866 z-score in the experiment with RELB subunit;p52 subunit, -1.09 z-score in experiment [3] and -0.681 z-score in experiment [4].
As to CGAGTCCCCCT, the binding signal was -0.0442 z-score in the experiment with RELARELA (p65 homodimer); 1.47 z-score with p50p50 homodimer; 1.11 z-score in the experiment with p52p52 homodimer; 1.66 z-score in experiment [1]; 1.39 z-score in [2]; 1.68 z-score with RELB subunit;p50 subunit. Besides, the binding signal with RELB subunit;p52 subunit worked out at 2.08 z-score; in experiment [3], 1.47 z-score; in experiment [4], 1.15 z-score.
In the case of CGGGGCATCCT, the binding signal with RELARELA (p65 homodimer) was -0.458 z-score; with p50p50 homodimer it was 0.212 z-score; with p52p52 homodimer, 0.516 z-score; in experiment [1], 0.0241 z-score; in [2], 0.306 z-score; with RELB subunit;p50 subunit, 0.179 z-score. For the same sequence, the binding signal in the experiment with RELB subunit;p52 subunit stood at 0.34 z-score; in [3], 0.188 z-score; in experiment [4], 0.458 z-score.
Regarding CAAATCTCCCT, the binding signal with RELARELA (p65 homodimer) was 0.0987 z-score; with p50p50 homodimer, 1.24 z-score; in the experiment with p52p52 homodimer it was 0.832 z-score; in [1], 1.06 z-score; in [2] it was 1.05 z-score; with RELB subunit;p50 subunit, 1.35 z-score. Further, the binding signal is 1.4 z-score with RELB subunit;p52 subunit, 0.664 z-score in experiment [3] and 1.06 z-score in experiment [4].
Take CAAAGGGTCCC: the binding signal with RELARELA (p65 homodimer) is -0.377 z-score; in the experiment with p50p50 homodimer it was -0.186 z-score; in the experiment with p52p52 homodimer it was -0.0557 z-score; in experiment [1], -0.357 z-score; in experiment [2], -0.288 z-score; in the experiment with RELB subunit;p50 subunit, 0.0439 z-score. The values for the binding signal (in the experiment with RELB subunit;p52 subunit; in experiment [3]; in experiment [4]) were -0.0611 z-score, -0.397 z-score and -0.359 z-score, respectively.
With GAAGGCCCCCC, the binding signal with RELARELA (p65 homodimer) was -1.44 z-score; with p50p50 homodimer, 0.635 z-score; with p52p52 homodimer, 0.244 z-score; in experiment [1], 0.456 z-score; in [2], 0.62 z-score; with RELB subunit;p50 subunit, 0.366 z-score. Moreover, the binding signal with RELB subunit;p52 subunit amounted to 0.671 z-score; in experiment [3] it was 0.408 z-score; in experiment [4], 0.0615 z-score.
Take AAGATTTCCCC: the binding signal turned out to be 2.26 z-score in the experiment with RELARELA (p65 homodimer); 1.48 z-score with p50p50 homodimer; 2.39 z-score in the experiment with p52p52 homodimer; 2.11 z-score in [1]; 2 z-score in experiment [2]; 2.3 z-score with RELB subunit;p50 subunit. Moreover, the binding signal with RELB subunit;p52 subunit amounted to 2.17 z-score; in experiment [3] it was 1.73 z-score; in experiment [4] it was 2.03 z-score.
On to CAGGTCGCCCC, for which the binding signal with RELARELA (p65 homodimer) was -0.367 z-score; with p50p50 homodimer, -0.385 z-score; in the experiment with p52p52 homodimer, -0.232 z-score; in experiment [1], -0.268 z-score; in [2], -0.328 z-score; in the experiment with RELB subunit;p50 subunit it was -0.18 z-score. Also, the binding signal in the experiment with RELB subunit;p52 subunit is -0.126 z-score; in experiment [3] it was 0.016 z-score; in [4], -0.13 z-score.
